From article PMC7862700, “An all-to-all approach to the identification of sequence-specific readers for epigenetic DNA modifications on cytosine”

What was measured:
Assay in all cases: DAPPL (digital affinity profiling via proximity ligation, sequencing); 10 mM Tris-HCl pH 7.5, 50 mM NaCl, 1 mM DTT, 4% glycerol, room temperature, 30 min; GST-TFs on glutathione beads, 16-mer random dsDNA library, 0.1% formaldehyde crosslink after washing; high values mean tight binding
Conditions in all cases: protein: recombinant; tags: N-terminal GST; dsDNA, one strand shown
FLI1 = molecular target: T1, FLI1 (Homo sapiens, UniProt Q01543 1-452)
T1 sequence: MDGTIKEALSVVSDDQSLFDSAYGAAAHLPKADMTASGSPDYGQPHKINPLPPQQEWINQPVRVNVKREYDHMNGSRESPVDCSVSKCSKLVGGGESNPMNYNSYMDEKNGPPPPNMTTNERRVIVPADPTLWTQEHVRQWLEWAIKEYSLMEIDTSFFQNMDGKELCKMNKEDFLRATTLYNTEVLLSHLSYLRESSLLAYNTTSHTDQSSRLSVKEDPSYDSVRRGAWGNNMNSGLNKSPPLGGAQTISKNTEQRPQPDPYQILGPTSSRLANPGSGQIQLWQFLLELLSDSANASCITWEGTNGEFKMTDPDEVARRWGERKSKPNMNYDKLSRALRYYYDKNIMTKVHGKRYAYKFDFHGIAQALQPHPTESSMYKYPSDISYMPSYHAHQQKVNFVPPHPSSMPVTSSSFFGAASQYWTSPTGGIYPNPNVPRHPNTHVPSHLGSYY
Outline: (§1)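 Human transcription factors fused to GST were expressed in yeast, captured on glutathione beads, given DNA barcodes and pooled with a GST-only negative control. Pools were incubated with 200 nmole of a 16-mer random double-stranded DNA library in Tris/NaCl/DTT/glycerol buffer at room temperature for 30 min. They were then washed, crosslinked with 0.1% formaldehyde, proximity-ligated (BsaI/T4 ligase, 1 h, 37 °C), PCR-amplified and sequenced on an Illumina NextSeq500. Binding signal is each 6-mer's read frequency for a factor divided by its frequency for the GST control.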

ELK1 = molecular target: T2, ELK1 (Homo sapiens, UniProt P19419 1-428)
T2 sequence: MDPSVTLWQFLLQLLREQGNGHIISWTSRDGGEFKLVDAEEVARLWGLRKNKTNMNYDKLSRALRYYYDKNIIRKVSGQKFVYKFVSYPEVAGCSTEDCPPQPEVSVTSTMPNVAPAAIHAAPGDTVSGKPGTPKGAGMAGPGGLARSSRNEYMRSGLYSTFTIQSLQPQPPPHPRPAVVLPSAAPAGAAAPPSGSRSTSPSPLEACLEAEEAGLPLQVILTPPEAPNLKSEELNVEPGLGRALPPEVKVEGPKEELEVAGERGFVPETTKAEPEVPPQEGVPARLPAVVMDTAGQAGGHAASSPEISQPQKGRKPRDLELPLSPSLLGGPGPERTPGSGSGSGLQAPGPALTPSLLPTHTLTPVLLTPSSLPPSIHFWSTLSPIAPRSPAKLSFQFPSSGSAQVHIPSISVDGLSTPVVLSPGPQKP
Outline: as §1

GABPA = molecular target: T3, GABPA (Homo sapiens, UniProt Q06546 1-454)
T3 sequence: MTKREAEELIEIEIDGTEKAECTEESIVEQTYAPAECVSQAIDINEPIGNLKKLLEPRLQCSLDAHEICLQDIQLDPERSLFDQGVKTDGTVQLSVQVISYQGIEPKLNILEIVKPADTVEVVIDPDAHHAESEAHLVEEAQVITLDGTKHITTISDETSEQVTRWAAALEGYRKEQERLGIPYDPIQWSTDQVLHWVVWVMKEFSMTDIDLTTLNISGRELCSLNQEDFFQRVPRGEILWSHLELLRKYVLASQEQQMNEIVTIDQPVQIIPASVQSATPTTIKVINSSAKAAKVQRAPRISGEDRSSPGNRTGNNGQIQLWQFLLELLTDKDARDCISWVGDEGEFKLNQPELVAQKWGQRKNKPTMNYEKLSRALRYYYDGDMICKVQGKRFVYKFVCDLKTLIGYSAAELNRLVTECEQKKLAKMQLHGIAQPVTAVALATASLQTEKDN
Outline: as §1

ERG = molecular target: T4, ERG (Homo sapiens, UniProt P11308 1-479)
T4 sequence: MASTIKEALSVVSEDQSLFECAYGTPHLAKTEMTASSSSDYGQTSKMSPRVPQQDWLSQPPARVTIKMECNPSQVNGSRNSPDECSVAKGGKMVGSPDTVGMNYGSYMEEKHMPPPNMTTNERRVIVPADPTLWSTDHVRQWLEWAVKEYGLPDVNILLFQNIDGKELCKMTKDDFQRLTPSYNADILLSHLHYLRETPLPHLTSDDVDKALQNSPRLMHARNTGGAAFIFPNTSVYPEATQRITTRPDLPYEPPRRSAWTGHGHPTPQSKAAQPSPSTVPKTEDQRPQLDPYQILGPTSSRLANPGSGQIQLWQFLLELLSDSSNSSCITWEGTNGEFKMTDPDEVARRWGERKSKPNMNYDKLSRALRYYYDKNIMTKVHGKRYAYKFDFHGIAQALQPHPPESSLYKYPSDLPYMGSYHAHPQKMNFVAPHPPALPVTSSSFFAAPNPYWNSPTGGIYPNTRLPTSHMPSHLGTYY
Outline: as §1

ELF1 = ELF1 (Homo sapiens, UniProt P32519 1-619)
Outline: as §1

EHF = molecular target: T5, EHF (Homo sapiens, UniProt Q9NZC4 1-300)
T5 sequence: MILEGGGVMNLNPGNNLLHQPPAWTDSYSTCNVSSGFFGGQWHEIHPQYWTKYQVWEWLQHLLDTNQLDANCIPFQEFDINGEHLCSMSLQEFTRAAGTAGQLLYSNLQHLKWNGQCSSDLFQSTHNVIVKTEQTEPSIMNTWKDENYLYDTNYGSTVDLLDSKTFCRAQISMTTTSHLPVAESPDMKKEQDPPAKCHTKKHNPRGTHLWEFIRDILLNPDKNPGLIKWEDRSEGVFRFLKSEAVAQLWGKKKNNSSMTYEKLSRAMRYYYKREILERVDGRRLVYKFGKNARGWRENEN
Outline: as §1

SPI1 = SPI1 (Homo sapiens, UniProt P17947 1-270)
Outline: as §1

SPIB = SPIB (Homo sapiens, UniProt Q01892 1-262)
Outline: as §1

ELK3 = molecular target: T6, ELK3 (Homo sapiens, UniProt P41970 1-407)
T6 sequence: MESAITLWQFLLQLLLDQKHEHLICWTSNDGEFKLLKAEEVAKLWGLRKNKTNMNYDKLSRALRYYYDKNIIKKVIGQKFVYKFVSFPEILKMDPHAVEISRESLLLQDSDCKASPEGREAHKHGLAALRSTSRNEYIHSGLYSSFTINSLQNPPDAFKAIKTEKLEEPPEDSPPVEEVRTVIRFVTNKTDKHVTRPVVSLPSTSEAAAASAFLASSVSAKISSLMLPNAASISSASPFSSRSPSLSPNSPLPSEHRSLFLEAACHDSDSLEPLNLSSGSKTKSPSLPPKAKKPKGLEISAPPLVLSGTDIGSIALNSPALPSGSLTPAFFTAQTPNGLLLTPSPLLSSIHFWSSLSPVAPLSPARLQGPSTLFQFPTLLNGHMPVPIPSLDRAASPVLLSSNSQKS
Outline: as §1

FEV = molecular target: T7, FEV (Homo sapiens, UniProt Q99581 1-238)
T7 sequence: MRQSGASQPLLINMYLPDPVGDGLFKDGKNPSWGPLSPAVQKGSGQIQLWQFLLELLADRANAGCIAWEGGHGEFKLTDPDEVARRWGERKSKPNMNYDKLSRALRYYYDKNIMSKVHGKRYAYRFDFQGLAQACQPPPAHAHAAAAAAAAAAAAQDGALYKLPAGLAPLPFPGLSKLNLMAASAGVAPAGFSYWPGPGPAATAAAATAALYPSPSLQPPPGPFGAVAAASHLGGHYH
Outline: as §1

ETV5 = ETV5 (Homo sapiens, UniProt P41161 1-510)
Outline: as §1

SPIC = molecular target: T8, SPIC (Homo sapiens, UniProt Q8N5J4 1-248)
T8 sequence: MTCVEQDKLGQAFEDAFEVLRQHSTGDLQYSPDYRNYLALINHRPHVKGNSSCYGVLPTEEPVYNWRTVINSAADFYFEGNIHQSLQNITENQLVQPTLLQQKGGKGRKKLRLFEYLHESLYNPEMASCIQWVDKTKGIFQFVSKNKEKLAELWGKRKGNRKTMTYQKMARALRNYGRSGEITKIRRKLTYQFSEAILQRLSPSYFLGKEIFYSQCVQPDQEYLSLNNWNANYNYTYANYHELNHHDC
Outline: as §1

ELF4 = ELF4 (Homo sapiens, UniProt Q99607 1-663)
Outline: as §1

ELK4 = molecular target: T9, ELK4 (Homo sapiens, UniProt P28324-2 1-405)
T9 sequence: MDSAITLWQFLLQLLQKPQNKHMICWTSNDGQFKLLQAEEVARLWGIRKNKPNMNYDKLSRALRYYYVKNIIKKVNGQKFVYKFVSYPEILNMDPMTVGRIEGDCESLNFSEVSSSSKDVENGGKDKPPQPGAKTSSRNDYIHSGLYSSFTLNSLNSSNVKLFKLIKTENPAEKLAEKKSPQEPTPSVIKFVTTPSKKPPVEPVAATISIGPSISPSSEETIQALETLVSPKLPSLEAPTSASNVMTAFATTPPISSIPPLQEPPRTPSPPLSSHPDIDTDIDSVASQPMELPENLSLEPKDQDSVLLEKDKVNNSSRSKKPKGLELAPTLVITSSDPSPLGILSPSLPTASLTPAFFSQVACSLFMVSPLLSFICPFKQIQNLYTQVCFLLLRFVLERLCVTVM
Outline: as §1

ETV2 = molecular target: T10, ETV2 (Homo sapiens, UniProt O00321 1-342)
T10 sequence: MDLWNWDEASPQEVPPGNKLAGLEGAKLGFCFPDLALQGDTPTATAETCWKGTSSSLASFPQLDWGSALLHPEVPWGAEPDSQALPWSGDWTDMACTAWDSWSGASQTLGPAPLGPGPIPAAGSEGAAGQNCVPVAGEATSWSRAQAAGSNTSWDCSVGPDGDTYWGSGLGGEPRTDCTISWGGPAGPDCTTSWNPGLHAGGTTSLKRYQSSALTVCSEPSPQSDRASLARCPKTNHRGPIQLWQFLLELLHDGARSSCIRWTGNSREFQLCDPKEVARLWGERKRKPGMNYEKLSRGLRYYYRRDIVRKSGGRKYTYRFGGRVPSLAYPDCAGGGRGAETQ
Outline: as §1

ELF3 = molecular target: T11, ELF3 (Homo sapiens, UniProt P78545 1-371)
T11 sequence: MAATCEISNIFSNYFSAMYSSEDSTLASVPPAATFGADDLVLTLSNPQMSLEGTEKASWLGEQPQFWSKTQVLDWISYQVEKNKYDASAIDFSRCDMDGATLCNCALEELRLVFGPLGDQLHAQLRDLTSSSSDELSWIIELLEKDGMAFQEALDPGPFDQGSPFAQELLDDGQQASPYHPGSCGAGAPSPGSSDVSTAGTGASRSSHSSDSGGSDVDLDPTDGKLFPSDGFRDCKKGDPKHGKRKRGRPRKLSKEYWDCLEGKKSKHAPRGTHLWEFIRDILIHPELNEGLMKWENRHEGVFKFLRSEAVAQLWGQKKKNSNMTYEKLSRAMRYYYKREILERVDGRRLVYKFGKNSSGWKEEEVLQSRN
Outline: as §1

ETV1 = ETV1 (Homo sapiens, UniProt P50549 1-477)
Outline: as §1

ETV1, sequence (P50549 whole entry): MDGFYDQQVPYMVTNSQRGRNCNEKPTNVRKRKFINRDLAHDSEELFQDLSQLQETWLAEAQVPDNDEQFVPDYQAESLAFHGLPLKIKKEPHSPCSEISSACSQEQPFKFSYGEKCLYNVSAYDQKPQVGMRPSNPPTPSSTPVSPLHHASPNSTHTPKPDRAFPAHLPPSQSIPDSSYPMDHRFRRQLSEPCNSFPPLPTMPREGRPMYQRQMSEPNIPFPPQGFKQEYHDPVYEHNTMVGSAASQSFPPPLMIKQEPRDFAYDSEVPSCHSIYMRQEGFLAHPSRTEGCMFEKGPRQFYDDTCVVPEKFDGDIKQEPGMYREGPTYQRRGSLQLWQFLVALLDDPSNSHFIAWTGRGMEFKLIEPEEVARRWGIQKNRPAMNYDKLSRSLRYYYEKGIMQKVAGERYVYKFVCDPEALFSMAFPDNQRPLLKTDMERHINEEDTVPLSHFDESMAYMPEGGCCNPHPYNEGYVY
ELF4, sequence (Q99607 whole entry): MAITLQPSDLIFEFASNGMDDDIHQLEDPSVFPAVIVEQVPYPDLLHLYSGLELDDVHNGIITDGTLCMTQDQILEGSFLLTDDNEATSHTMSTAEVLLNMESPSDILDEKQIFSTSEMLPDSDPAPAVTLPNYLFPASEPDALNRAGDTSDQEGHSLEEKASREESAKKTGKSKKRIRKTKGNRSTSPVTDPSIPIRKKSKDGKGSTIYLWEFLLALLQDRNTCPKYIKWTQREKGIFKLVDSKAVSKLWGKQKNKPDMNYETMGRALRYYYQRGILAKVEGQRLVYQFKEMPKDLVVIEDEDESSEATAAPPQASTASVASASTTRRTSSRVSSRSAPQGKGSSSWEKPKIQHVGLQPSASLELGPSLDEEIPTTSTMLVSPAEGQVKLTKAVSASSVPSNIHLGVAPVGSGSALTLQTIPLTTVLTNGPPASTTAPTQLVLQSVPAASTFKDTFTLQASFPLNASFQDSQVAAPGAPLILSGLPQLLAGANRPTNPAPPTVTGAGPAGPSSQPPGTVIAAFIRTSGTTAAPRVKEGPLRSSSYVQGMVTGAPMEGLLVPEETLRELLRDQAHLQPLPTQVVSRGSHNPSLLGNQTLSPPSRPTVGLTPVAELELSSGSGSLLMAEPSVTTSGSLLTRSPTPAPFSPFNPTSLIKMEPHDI
SPIB, sequence (Q01892 whole entry): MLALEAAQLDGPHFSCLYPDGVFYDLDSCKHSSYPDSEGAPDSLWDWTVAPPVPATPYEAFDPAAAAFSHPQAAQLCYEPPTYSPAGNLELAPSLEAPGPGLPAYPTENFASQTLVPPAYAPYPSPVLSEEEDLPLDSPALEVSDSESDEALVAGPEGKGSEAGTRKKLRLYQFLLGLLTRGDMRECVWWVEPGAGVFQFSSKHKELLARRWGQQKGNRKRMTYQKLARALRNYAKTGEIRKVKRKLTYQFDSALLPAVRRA
ELF1, sequence (P32519 whole entry): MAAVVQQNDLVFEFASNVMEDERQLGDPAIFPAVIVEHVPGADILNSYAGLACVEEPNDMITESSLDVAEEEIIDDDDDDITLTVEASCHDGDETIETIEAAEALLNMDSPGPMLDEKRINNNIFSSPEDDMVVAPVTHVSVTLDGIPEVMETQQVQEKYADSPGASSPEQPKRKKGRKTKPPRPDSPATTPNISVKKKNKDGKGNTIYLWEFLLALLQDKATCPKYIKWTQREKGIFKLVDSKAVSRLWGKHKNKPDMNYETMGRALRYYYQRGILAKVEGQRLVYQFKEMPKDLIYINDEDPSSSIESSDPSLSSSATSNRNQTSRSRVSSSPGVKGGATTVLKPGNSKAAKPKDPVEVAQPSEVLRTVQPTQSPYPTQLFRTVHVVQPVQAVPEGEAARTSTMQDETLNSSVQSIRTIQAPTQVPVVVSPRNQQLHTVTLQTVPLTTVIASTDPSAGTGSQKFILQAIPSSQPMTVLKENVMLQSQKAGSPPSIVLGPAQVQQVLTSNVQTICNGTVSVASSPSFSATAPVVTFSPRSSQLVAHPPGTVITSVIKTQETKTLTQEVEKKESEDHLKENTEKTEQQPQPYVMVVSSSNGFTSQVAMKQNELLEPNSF
ETV5, sequence (P41161 whole entry): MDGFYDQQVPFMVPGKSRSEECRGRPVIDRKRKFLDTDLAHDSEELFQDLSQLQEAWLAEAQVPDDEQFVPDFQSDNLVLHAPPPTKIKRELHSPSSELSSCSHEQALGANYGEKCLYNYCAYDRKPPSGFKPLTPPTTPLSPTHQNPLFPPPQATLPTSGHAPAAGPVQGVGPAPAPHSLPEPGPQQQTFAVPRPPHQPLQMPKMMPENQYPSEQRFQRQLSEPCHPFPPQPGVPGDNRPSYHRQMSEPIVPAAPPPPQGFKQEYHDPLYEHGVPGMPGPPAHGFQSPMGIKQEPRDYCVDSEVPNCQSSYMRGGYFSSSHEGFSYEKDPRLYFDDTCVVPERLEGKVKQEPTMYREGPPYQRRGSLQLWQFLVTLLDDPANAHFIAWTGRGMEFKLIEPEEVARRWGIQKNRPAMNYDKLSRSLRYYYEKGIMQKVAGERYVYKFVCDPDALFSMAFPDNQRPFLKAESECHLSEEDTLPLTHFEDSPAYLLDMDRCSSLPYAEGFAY

## ACAACC
FLI1
  binding signal: 1.25 fold enrichment (6-mer frequency, TF over GST control)
ELK1
  binding signal: 1.28 fold enrichment (6-mer frequency, TF over GST control)
GABPA
  binding signal: 1.21 fold enrichment (6-mer frequency, TF over GST control)
ERG
  binding signal: 1.22 fold enrichment (6-mer frequency, TF over GST control)
ELF1
  binding signal: 1.16 fold enrichment (6-mer frequency, TF over GST control)
EHF
  binding signal: 1.29 fold enrichment (6-mer frequency, TF over GST control)
SPI1
  binding signal: 1.2 fold enrichment (6-mer frequency, TF over GST control)
SPIB
  binding signal: 1.28 fold enrichment (6-mer frequency, TF over GST control)
ELK3
  binding signal: 1.28 fold enrichment (6-mer frequency, TF over GST control)
FEV
  binding signal: 1.34 fold enrichment (6-mer frequency, TF over GST control)
ETV5
  binding signal: 1.27 fold enrichment (6-mer frequency, TF over GST control)
SPIC
  binding signal: 1.19 fold enrichment (6-mer frequency, TF over GST control)
ELF4
  binding signal: 1.19 fold enrichment (6-mer frequency, TF over GST control)
ELK4
  binding signal: 1.19 fold enrichment (6-mer frequency, TF over GST control)
ETV2
  binding signal: 1.26 fold enrichment (6-mer frequency, TF over GST control)
ELF3
  binding signal: 1.26 fold enrichment (6-mer frequency, TF over GST control)
ETV1
  binding signal: 1.23 fold enrichment (6-mer frequency, TF over GST control)
